Results reported in PubChem BioAssay (Tox21).
Records with an inconclusive call do not appear. The source made the active and inactive calls. Unless noted, calls follow the shape of the dose curve; as a rule, active = well fitted curve in the direction sought with a large enough effect in the repeat runs; inconclusive = weak or mixed curves; inactive = no such curve, though single readings can be large; an effect the other way counts as inactive or inconclusive.

Experiments:
[1] = qHTS assay to identify small molecule agonists of the peroxisome proliferator-activated receptor delta (PPARd) signaling pathway - cell viability counter screen (AID 743211); also: nearly all actives have a fitted effect of over 55% in size
Summary of the method: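 Viability of GeneBLAzer PPARd UAS-bla HEK293H cells was assessed after 17 h compound incubation at 37C, using CellTiter-Glo reagent added after the reporter read and luminescence recorded 30 min later.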

[2] = target: Peroxisome proliferator-activated receptor delta (Homo sapiens) (UniProt Q03181); assay: qHTS assay to identify small molecule agonists of the peroxisome proliferator-activated receptor delta (PPARd) signaling pathway (AID 743212; calls by dose curve)
Chain of Peroxisome proliferator-activated receptor delta (Homo sapiens) (Q03181 whole entry, looked up): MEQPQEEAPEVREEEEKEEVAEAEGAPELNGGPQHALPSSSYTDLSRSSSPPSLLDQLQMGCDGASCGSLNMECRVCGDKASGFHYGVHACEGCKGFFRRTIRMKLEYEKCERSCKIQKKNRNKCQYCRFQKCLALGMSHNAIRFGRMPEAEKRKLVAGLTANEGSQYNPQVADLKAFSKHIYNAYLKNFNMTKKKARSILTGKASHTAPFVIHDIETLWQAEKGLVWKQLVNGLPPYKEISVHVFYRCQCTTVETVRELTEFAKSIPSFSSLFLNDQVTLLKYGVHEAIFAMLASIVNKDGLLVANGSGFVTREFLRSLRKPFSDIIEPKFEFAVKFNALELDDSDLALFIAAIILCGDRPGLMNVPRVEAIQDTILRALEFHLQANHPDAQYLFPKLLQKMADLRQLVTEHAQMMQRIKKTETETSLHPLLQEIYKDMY
Summary of the method: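 Tox21 library screened in GeneBLAzer PPARd UAS-bla HEK293H cells. After compound treatment at 37 C, a FRET-based beta-lactamase substrate was applied for 2 h and fluorescence recorded.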

[3] = qHTS assay to identify small molecule antagonists of the peroxisome proliferator-activated receptor delta (PPARd) signaling pathway - cell viability counter screen (AID 743213); also: nearly all actives have a fitted effect of over 50% in size
Summary of the method: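 PPARd-bla HEK293H cells (3000/well) got compound plus 300 nM L165041 agonist for 17 h at 37 C. Viability in the same wells came from CellTiter-Glo luminescence after 30 min at room temperature.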

[4] = qHTS assay to identify small molecule agonists of the farnesoid-X-receptor (FXR) signaling pathway - cell viability counter screen (AID 743218); also: nearly all actives have a fitted effect of over 45% in size
Summary of the method: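 Viability of FXR-bla HEK 293T cells is measured by ATP-based CellTiter-Glo luminescence following 16 h compound treatment at 37 C and a prior 2 h room-temperature beta-lactamase substrate step.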

[5] = qHTS assay to identify small molecule antagonists of the farnesoid-X-receptor (FXR) signaling pathway - cell viability counter screen (AID 743221; active = well fitted cell-killing curve with a large enough effect in the repeat runs, not every such curve was filed as active; also: nearly all actives have a fitted effect of over 50% in size)
Summary of the method: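 Quantitative HTS of the Tox21 10K library run in parallel with the beta-lactamase reporter read. HEK 293T cells carrying a UAS-driven bla reporter got compound and 50 uM CDCA (final) for 16 h; ATP-based luminescence followed.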

[6] = target: Vitamin D3 receptor (Homo sapiens) (UniProt P11473); assay: qHTS assay to identify small molecule agonists of the vitamin D receptor (VDR) signaling pathway (AID 743222; calls by dose curve)
Chain of Vitamin D3 receptor (Homo sapiens) (P11473 whole entry, looked up): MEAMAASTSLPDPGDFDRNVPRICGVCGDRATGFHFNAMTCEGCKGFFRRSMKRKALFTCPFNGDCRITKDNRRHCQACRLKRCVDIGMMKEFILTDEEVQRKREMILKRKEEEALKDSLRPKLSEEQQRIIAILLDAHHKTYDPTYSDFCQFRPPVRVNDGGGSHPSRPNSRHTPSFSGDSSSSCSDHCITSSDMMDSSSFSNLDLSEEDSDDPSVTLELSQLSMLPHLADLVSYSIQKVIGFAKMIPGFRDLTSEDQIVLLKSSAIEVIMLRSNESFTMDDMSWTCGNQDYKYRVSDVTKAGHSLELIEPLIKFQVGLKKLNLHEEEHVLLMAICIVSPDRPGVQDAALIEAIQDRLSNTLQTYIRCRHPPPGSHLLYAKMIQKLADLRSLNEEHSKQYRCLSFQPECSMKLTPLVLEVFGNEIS
Summary of the method: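 Fluorescence from cleaved LiveBLAzer B/G FRET substrate served as readout. VDR-bla cells had been treated 16 h at 37C with test compounds in DMSO, following a 4 h settling period, and substrate was loaded for 2 h at RT.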

[7] = target: Peroxisome proliferator-activated receptor delta (Homo sapiens) (UniProt Q03181); assay: qHTS assay to identify small molecule antagonists of the peroxisome proliferator-activated receptor delta (PPARd) signaling pathway (AID 743215; active = well fitted inhibition curve with a large enough effect in the signal ratio in the repeat runs, not every such curve was filed as active; the % refers to the signal ratio;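 also: cells stimulated with agonist L165041 at 300 nM final during compound exposure; series mostly up to about 62 µM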)
Summary of the method: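 Plated HEK293H PPARd-bla cells rested 5 h at 37 C and 5% CO2. Compound, then agonist L165041 at 300 nM final, was added; 17 h at 37 C followed. Substrate loading, 2 h room temperature, fluorescence measured.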

[8] = target: Vitamin D3 receptor (Homo sapiens) (UniProt P11473); assay: qHTS assay to identify small molecule antagonists of the vitamin D receptor (VDR) signaling pathway (AID 743223; active = well fitted inhibition curve with a large enough effect in the signal ratio in the repeat runs, not every such curve was filed as active; the % refers to the signal ratio)
Summary of the method: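 Fluorescence from LiveBLAzer B/G FRET substrate, read after 2 h at room temperature, reflects beta-lactamase reporter activity in VDR-bla cells treated 16 h at 37C with compounds and agonist 1alpha,25-dihydroxyvitamin D3 (3 nM final).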

[9] = target: Bile acid receptor (Homo sapiens) (UniProt Q96RI1); assay: qHTS assay to identify small molecule antagonists of the farnesoid-X-receptor (FXR) signaling pathway (AID 743217; active = well fitted inhibition curve with a large enough effect in the signal ratio in the repeat runs, not every such curve was filed as active; the % refers to the signal ratio)
Chain of Bile acid receptor (Homo sapiens) (Q96RI1 whole entry, looked up): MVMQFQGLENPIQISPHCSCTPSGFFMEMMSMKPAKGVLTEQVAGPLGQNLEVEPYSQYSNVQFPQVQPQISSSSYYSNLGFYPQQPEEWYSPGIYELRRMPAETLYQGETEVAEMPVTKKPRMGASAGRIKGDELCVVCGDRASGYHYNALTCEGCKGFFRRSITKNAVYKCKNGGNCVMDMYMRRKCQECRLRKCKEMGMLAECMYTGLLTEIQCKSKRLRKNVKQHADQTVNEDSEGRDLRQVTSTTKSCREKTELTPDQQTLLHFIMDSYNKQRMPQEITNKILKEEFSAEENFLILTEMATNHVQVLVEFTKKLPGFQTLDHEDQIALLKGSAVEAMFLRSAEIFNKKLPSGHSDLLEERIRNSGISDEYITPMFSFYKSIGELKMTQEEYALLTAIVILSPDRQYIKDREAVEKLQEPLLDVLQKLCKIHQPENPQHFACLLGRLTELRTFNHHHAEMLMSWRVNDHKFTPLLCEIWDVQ
Summary of the method: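 Screen of the Tox21 10K library in quantitative HTS format using FXR-UAS-bla HEK 293T reporter cells. Agonist chenodeoxycholic acid, 50 uM final, added with compounds; 16 h incubation at 37 °C; beta-lactamase FRET fluorescence measured.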

[10] = target: Bile acid receptor (Homo sapiens) (UniProt Q96RI1); assay: qHTS assay to identify small molecule agonists of the farnesoid-X-receptor (FXR) signaling pathway (AID 743220; active = well fitted activation curve with a large enough effect in the signal ratio in the repeat runs, not every such curve was filed as active; the % refers to the signal ratio)
Summary of the method: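 FXR-UAS-bla HEK 293T cells carrying a UAS-driven beta-lactamase reporter were plated for 5 h at 37C/5% CO2, then exposed to DMSO-dissolved Tox21 10K compounds for 16 h at 37C. A LiveBLAzer B/G FRET substrate was loaded for 2 h at room temperature before fluorescence reading.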

Measured: Potency

COc1ccc(CCN(C)CCCC(C#N)(c2cc(OC)c(OC)c(OC)c2)C(C)C)cc1OC (stereo not drawn)
inactive: [1] | [2] | [3] | [4] | [5] | [6]

NS(=O)(=O)c1cc2c(cc1Cl)NC(C1CC3C=CC1C3)NS2(=O)=O (stereo not drawn)
inactive: [1] | [2] | [3] | [7] | [5]

CCOC(=O)c1cccc(N)c1
inactive: [1] | [2] | [3] | [7] | [5] | [8]

c1cnc(N2CCN(Cc3ccc4c(c3)OCO4)CC2)nc1
inactive: [1] | [2] | [3] | [7] | [5] | [6]

O=[N+]([O-])c1ccc(F)cc1F
inactive: [1] | [2] | [3] | [7] | [5] | [8]

C1CN(CCOCCN2CCOCC2)CCO1
not listed: [7] | [9] | [10]
inactive: all other assays above

CCC=O
inactive: [1] | [2] | [3] | [4] | [5]

CC1=CC(C)C(C=O)CC1 (stereo not drawn)
inactive: [1] | [2] | [3] | [4] | [5] | [6]

CCOC(=O)c1ccc(C)cc1
inactive: [1] | [2] | [3] | [7] | [5] | [6]

O=c1cc(-c2ccccc2)oc2ccccc12
inactive: [1] | [2] | [3] | [7] | [5] | [8]

CCOC(=O)[C@H](CCc1ccccc1)N[C@@H](C)C(=O)N1[C@H](C(=O)O)C[C@@H]2CCC[C@@H]21
inactive: [1] | [2] | [3] | [7] | [5] | [8]

CC(=O)OCC(CCn1cnc2cnc(N)nc21)COC(C)=O
not listed: [6] | [9] | [10]
inactive: all other assays above

Cc1cnc(NS(=O)(=O)c2ccc(N)cc2)nc1
not listed: [6] | [9] | [10]
inactive: all other assays above

CC(C)(O)C#CC(C)(C)O
inactive: [1] | [2] | [3] | [7] | [5]

CC(C)NCC(O)c1ccc(NS(C)(=O)=O)cc1 (stereo not drawn)
not listed: [4] | [9] | [10]
inactive: all other assays above

NC(=O)Nc1ccccc1
inactive: [1] | [2] | [3] | [4] | [5] | [6]

N#Cc1ccc(C2CCCc3cncn32)cc1 (stereo not drawn)
inactive: [1] | [2] | [3] | [4] | [5]

CCn1nc(C(=O)O)c(=O)c2cc3c(cc21)OCO3
inactive: [1] | [2] | [3] | [7] | [5] | [6]

CN1N=C(C(N)=O)CCC1=O
inactive: [1] | [2] | [3] | [4] | [5] | [6]

N=C(N)c1ccccc1
inactive: [1] | [2] | [3] | [7] | [5]

CC/C=C\CC/C=C/CO
inactive: [1] | [2] | [3] | [4] | [5]

COc1ccc2c(c1)CCCC2=O
not listed: [2] | [7] | [8]
inactive: all other assays above

CCCC(=O)O[C@]1(C(=O)CO)CC[C@H]2[C@@H]3CCC4=CC(=O)CC[C@]4(C)[C@H]3[C@@H](O)C[C@@]21C
inactive: [1] | [2] | [7] | [4] | [5]

COC(=O)NN
inactive: [1] | [2] | [9] | [10] | [5] | [6]

CCN(CC)CCOCCOC(=O)C1(c2ccccc2)CCCC1
inactive: [1] | [3] | [9] | [4] | [10] | [5]

CCCN1CCCC[C@H]1C(=O)Nc1c(C)cccc1C
not listed: [3] | [6]
inactive: all other assays above

C=C1CC[C@H]2C[C@@H]1C2(C)C
not listed: [7] | [9] | [10]
inactive: all other assays above

C[C@H](NC(CCc1ccccc1)C(=O)O)C(=O)N1CCC[C@H]1C(=O)O (stereo partly drawn)
inactive: [1] | [2] | [7] | [5] | [6]

FC(F)OC(Cl)C(F)(F)F (stereo not drawn)
not listed: [3] | [6] | [8]
inactive: all other assays above

CCOC(=O)Nc1ccc(NCc2ccc(F)cc2)nc1N
inactive: [1] | [3] | [7] | [4] | [5] | [6]

OCCOc1ccc(OCCO)cc1
not listed: [2] | [7] | [10]
inactive: all other assays above

COCCc1ccc(OCC(O)CNC(C)C)cc1 (stereo not drawn)
not listed: [3]
inactive: all other assays above

CC(C)NCCCC1(C(N)=O)c2ccccc2-c2ccccc21
inactive: [1] | [2] | [4] | [5] | [8]

COC(=O)[C@@H](N)Cc1ccc(O)c(O)c1
inactive: [1] | [3] | [4] | [5]

NC(=O)c1ccc(N)cc1
not listed: [2] | [4] | [7]
inactive: all other assays above
